Hits are enriched below; roughly 6.2% of the tested compounds scored in any of these assays.
RORgamma inh: qHTS for inhibitors of ROR gamma transcriptional activity. Drosophila S2 Gal4-RORgamma UAS-luciferase reporter, 20 h. Potency, µM (series often up to 53.6 µM), without a hit: at the top dose activity change, negative = inhibition, usual class: inhibitors. hit rate 5.4% among 310,000; also: nearly all actives have a fitted effect of over 60% in size
Target sequence (P51450 whole entry, looked up, the tested form may be a part): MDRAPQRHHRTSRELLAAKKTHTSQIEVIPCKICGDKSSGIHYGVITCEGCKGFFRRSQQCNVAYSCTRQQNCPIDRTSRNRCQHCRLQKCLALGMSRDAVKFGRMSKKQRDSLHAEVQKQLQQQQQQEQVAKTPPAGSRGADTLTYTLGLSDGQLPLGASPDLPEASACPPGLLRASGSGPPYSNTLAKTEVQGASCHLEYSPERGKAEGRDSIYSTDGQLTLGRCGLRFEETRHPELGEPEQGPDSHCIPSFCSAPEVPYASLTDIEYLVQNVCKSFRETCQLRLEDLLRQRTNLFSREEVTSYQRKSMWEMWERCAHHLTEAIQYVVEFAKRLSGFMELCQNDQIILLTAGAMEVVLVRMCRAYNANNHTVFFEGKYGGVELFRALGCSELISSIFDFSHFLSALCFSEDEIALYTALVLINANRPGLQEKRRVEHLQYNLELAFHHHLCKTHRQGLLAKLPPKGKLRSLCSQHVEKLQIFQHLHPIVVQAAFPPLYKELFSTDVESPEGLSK
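Compounds are pin-transferred onto Drosophila Schneider cells expressing a copper-inducible Gal4–ROR gamma transactivation domain fusion. After 1 hr, copper sulfate is added to 700 uM final; luciferase is read 20 hr later.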
Luc counter: Counterscreen for Luciferase (Kinase-Glo TM) Inhibition; Kinase-Glo luciferase, ATP luminescence, 8 min; Potency, µM (top dose mostly 38.3 µM), for inactives: at the top dose activity change, negative = inhibition, actives largely listed as inhibitors; hit rate 0.28% among 200,000; also: nearly all actives have a fitted effect of over 60% in size
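Substrate mix (final 50 mM imidazole pH 7.2, 50 mM KCl, 7 mM MgCl2, 10 uM ATP, 0.01% Tween 20, 0.05% BSA) plus pin-tool compound, then Kinase-Glo detection mix; 8 min ambient, luminescence read.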
VP16 counter: VP16 counterscreen qHTS for inhibitors of ROR gamma transcriptional activity; Potency, µM (titrated, usually from 53.6 µM), without a hit: at the highest dose activity, negative = inhibition, actives largely listed as inhibitors; hit rate 3.5% among 310,000; Drosophila S2 Gal4-VP16 UAS-luciferase, luminescence, 20 h;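 also: Gal4-VP16 expression switched on by copper sulfate through the metallothionein promoter; nearly all actives have a fitted effect of over 50% in size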
An asterisk follows results filed as active; ? = inconclusive; · = no result shown; [ ] = another dose, or the depositor's remark. Calls follow the shape of the dose curve; as a rule, active = well fitted curve in the direction sought with a large enough effect; inconclusive = small, poorly fitted or top-dose-only effect, or another doubt; inactive = no such curve, though single readings can be large; an effect the other way counts as inactive or inconclusive. % is scaled to controls: 0 for no effect and ±100 for the full control effect; potency is read from the fitted curve at half-maximal effect.

SMILES	RORgamma inh	Luc counter	VP16 counter
Cn1cnc(S(=O)(=O)N2CCN(c3ccc(Cl)cc3)CC2)c1	97%	·	2%
COc1ccc(-c2nc(-c3ccccn3)nc(N3CCN(C)CC3)c2C#N)cc1	1.4µM*	1%	-7%
Cc1ccc(CC(=O)N2CCN(c3ccccc3F)CC2)cc1	24%	1%	?
Cc1ccc2c(c1)C1C3CCC(C3)C1S(=O)N2 (stereo not drawn)	37%	0%	-13%[10 µM]
COc1ccccc1-c1nnc2n1N=C(c1c(OC)cccc1OC)CS2	-6%	·	1%
COc1ccc(-c2cn3cc(C(=O)NN)ccc3n2)cc1	?	-7%	10µM*
NC(=O)N/N=C\c1cc(Br)ccc1O	-16%	-6%	-22%
Cc1cc(NC(=O)c2cc(Cl)ccc2Cl)no1	-20%[10 µM]	12%	-1%
C=CCN(CC=C)C(=S)NC(=O)Cc1cccc2ccccc12	0.2µM*	3%	0.79µM*
COc1ccc(C(=O)Nc2nc3cc4c(cc3s2)OCCO4)c(OC)c1	0.028µM*	·	0.4µM*
CCOc1ccc(-c2c(C(=O)N/N=C(\C)c3cccnc3)nnn2-c2nonc2N)cc1	1%	·	-2%
COc1ccc(-c2nc3ccccc3c(=O)[nH]2)cc1	?	·	-21%
NC(=S)N/N=C/c1c(O)c(Br)cc2oc3c(c12)CCCC3	7.9µM*	·	?
COc1ccc(-c2csc(N3C(=N)SCC3=O)n2)cc1	4µM*	-7%	?
CC(C)C[C@H](NC(=O)[C@@H](N)Cc1ccccc1)C(=O)N[C@@H](Cc1ccccc1)C(=O)N[C@@H](CCC(N)=O)C(=O)N1CCC[C@H]1C(=O)N[C@@H](CCC(N)=O)C(=O)N[C@@H](CCCN=C(N)N)C(=O)N[C@@H](Cc1ccccc1)C(N)=O	5%	·	4%
N=C1/C(=C/c2cccn2-c2ccc([N+](=O)[O-])cc2)C(=O)N=C2SC=CN12	8%	-4%	-12%
CC(CC(=O)Nc1nc2ccccc2[nH]1)n1ccnc1 (stereo not drawn)	4%	0%	-1%
CC(C)N(C(=S)Nc1cccc(S(=O)(=O)N(C)C)c1)c1ccccc1	-12%	·	0%
O=c1[nH]nc(-c2ccc(F)cc2)cc1-c1ccccc1	26%	·	-13%
Cc1ccc2c(c1)Oc1ccc(NC(=O)CCCl)cc1C(=O)N2	24%	0%	-5%
O=C(CSc1nnc(-c2cnccn2)n1Cc1ccco1)c1ccc(Cl)cc1	10µM*	-1%	?
N#Cc1c(-c2ccccc2)nc(-c2cccnc2)[nH]c1=O	1%	·	-24%
O=C(COC(=O)c1ccc2c(c1)S(=O)(=O)N=C1CCCCCN12)NCc1cccs1	2%	·	-10%
O=c1c2ccccc2[nH]c(=S)n1Cc1cccnc1	?	1%	?
COc1ccc(NC(=O)N2CCN(c3cccc(C(F)(F)F)c3)CC2)cc1	-4%	-1%	4%
SMILES	RORgamma inh	Luc counter	VP16 counter
O=C1/C(=C/c2cccs2)Cc2ccccc21	-21%	·	-7%
O=C(c1ccc(=O)[nH]c1)N(Cc1cccs1)C1(C(=O)NC2CCCC2)CCCCC1	7%	1%	3%
CCn1ccnc1CN(C)Cc1nc(-c2cccc(Cl)c2)no1	18µM*	0%	-9%
CCCCCCCCCCCCCCC[C@H](O)[C@H](N)CO	?	2%	?
Cn1c(=O)n(CCCOc2ccc(Br)cc2)c2ccccc21	10µM*	0%	?
COc1cc(/C=N/NC(=O)CCc2c(C)n[nH]c2C)ccc1O	28%	0%	4%
O=C(CSCCO)Nc1ccc(C2CCCCC2)cc1	0%	0%	5.6µM*
C[Si](C)(C/C=C/CC[C@H](O)C1=CCCCC1=O)c1ccccc1	3%	-2%	-4%
O=C(Nc1nc2ccccc2[nH]1)c1cccc(Br)c1	2.2µM*	·	5µM*
CC(C)C[C@H](NC(=O)N1CCCCCC1)C(=O)O	7%	·	2%
Cc1nc(NCc2cccnc2)c2c3c(sc2n1)CC(C)CC3 (stereo not drawn)	0.71µM*	3%	1.8µM*
Cc1onc(-c2ccccc2)c1C(=O)NC(=S)NNC(=O)c1cccnc1	?	2%	-18%
CNC(=O)CCc1nc(-c2ccc(C(C)(C)C)cc2)no1	0.32µM*	-3%	7.1µM*
Cc1ccc(NC(=O)NN2CCOCC2)cc1	0%	·	-15%
CCCCNC(=O)[C@@H]1Cc2ccccc2N1C(=O)[C@H](N)CC	10%	0%	9%
C/C(=N/NC(=O)CCc1c(C)n[nH]c1C)c1cccc([N+](=O)[O-])c1	-7%	·	0%

Compound activity (PubChem BioAssay)
